Pf Dd2 growth: inhibitors of Plasmodium falciparum Dd2 growth | P. falciparum Dd2 growth, SYBR Green, 72 h | Potency, µM (series often up to 28.9 µM), for the others: at the highest dose activity, negative = inhibition, usual class: inhibitors | 120,000 tested, 4.3% active | AID 1347417; active means well fitted inhibition curve with a large enough effect;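 further: plate controls were DMSO vehicle for no effect and reference drug for full effect; nearly all actives have a fitted effect of over 65% in size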
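Infected erythrocytes (Dd2, 0.3% parasitemia, 2.5% hematocrit final) are added to compound in RPMI-1640/Albumax II medium, grown 72 h at 37C in low oxygen, then lysed with saponin/Triton-X containing SYBR Green and read by fluorescence.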
Starred values were filed as active, the others as inactive; i = inactive; [ ] = dose if it differs, or a comment. Only a selection was taken, and hits are over-represented in it overall. Potency means the concentration at half of the fitted maximal effect.

SMILES	Pf Dd2 growth
CCCCN(CC)CCCNC(=O)c1cn(CC)c2ccc(S(=O)(=O)N3CCc4ccccc4C3)cc2c1=O	10µM*
CC(C)CN1C(=O)c2ccccc2C(C(=O)NCc2cccnc2)C12CCCCC2 (configuration not stated)	-20%
O=C(Nc1ccc2c(c1)OCCO2)N1CCCC1c1nc(CCOCC2CCCC2)no1 (configuration not stated)	-8%
Cc1ccc(-c2noc(-c3ccc(NCC4CCCO4)c([N+](=O)[O-])c3)n2)cc1 (configuration not stated)	18%
Cc1ccccc1NC(=O)CSc1nc2c(oc3ccccc32)c(=O)n1-c1ccccc1F	i
CCn1cc(S(=O)(=O)c2ccc(C)cc2C)c(=O)c2cc(F)c(N3CCCCC3)cc21	11µM*
CC(=O)Nc1ccc(CNC(=O)CNC2CCN(S(C)(=O)=O)CC2)cc1	7%
C#CCNC(=O)c1nc(-c2ccc(Cl)nc2)c2ccccn12	-26%
Cc1cc(C)c(NC(=O)CN2C(=O)C3(SCC(=O)N3c3ccc(F)cc3)c3ccccc32)c(C)c1 (configuration not stated)	10µM*
COc1ccnc(-c2nnc3ccc(N4C[C@@H](C)O[C@@H](C)C4)nn23)c1	i
CCCN(CC1CCOC1)C(=O)Nc1ccccc1OCC (configuration not stated)	i[5.79 µM]
c1cncc(C2=NOC3(CCN(C4CCCCC4)CC3)C2)c1	21%[44.1 µM]
O=[S+]([O-])(c1cccs1)N1CCN(c2nc3ncccc3o2)CC1	0%
O=C(Nc1ccc2ncnc(N3CCCCC3)c2c1)c1cc(F)cc(F)c1	-20%
O=S(=O)(c1ccccc1)c1nnn2c1nc(N1CCOCC1)c1ccccc12	5%
COCCCNC(=O)C(NC(=O)c1ccc(C)cc1)C1CCN(C(=O)c2ccccc2C)CC1 (configuration not stated)	i
CC1=CCN(C(=O)C2C3C(=O)N(Cc4cccnc4)C[C@@]34C=C[C@@H]2O4)CC1 (some centres not stated)	-8%
O=C(Nc1ccccc1)N1CCOC(CN(CC2CC2)C(=O)c2cccc(F)c2)C1 (configuration not stated)	i
Cc1cccc(C(=O)Nc2nnc(S(=O)(=O)N(C)Cc3ccccc3)s2)c1	59%[5.79 µM]
N#C/C(=C/c1cn(Cc2ccc(F)cc2)c2ccccc12)C(=O)Nc1cccc(Cl)c1	10µM*
CCN(CC)c1cc(CCC(=O)N(C)CCc2ccncc2)ccn1	-14%
O=C1N[C@@H]2CCN(S(=O)(=O)c3ccc4ccccc4c3)[C@@H]2C(=O)N1c1ccc(F)cc1	5%
CCN(CC)c1cc(CCC(=O)N2CCC(COC)CC2)ccn1	1%
CC(C)(C)CC(=O)NCC(c1ccc2c(c1)OCO2)N1CCN(c2ccccc2)CC1 (configuration not stated)	7.1µM*
Cc1cccc(C)c1NC(=O)c1cccc(CN2CCCC2C)c1 (configuration not stated)	10µM*
SMILES	Pf Dd2 growth
CCc1ccc(CSc2nc(-c3ccc(OC)cc3)nc3c2Cc2c(CO)cnc(C)c2O3)cc1	-6%
O=C(c1ccccc1)N1CCC(n2cc(-c3nc(C4CC4)no3)nn2)C1 (configuration not stated)	-14%
O=C(NCCc1ccccc1)c1ccc2c(c1)OCCN(c1ccccc1)C2	10µM*
COc1ccc2nc([C@H]3CCN(C4CCN(C(C)=O)CC4)C3)[nH]c2c1	i
COc1ccc(NC(=O)N[C@H]2[C@H](O)[C@@H](N3CCOCC3)[C@@H]3OC[C@H]2O3)cc1	1%[44.1 µM]
CC(C)CNC(=O)CCc1nc(C2CCCN2C(=O)NC(C)C)no1 (configuration not stated)	-12%
O=C(Nc1nnc(SCc2cc(=O)c3ccccc3[nH]2)s1)c1ccccc1	10%
O=C(NCC1CCN(Cc2ccccc2Cl)CC1)c1cc2ccc3cccnc3c2[nH]1	7.9µM*
Cc1ccc(-n2c(C)nc3c(cnn3-c3ccccc3)c2=O)cc1	14%
COc1cc2c(C(=O)N3CCN(c4ccc(C)cc4)C(C)C3)cn(CC(C)C)c(=O)c2cc1OC (configuration not stated)	8.9µM*
CCOC(=O)c1cnc2c(C)c(Cl)ccc2c1Nc1ccc(C)cc1C	-23%
CCN(CC)C(=O)C1=C(C)Nc2nc3ccccc3n2C1c1cccc(Cl)c1 (configuration not stated)	11µM*
CCc1ccccc1N(C)C(=O)c1cc2c(Cl)nc3ccc(C)cc3c2s1	95%[5.79 µM]
CC(=O)c1ccc(NC(=O)CSc2nccn2C2CCCC2)cc1	62%
O=C(/C=C/c1cn(CC(O)CN2CCCCCC2)c2ccccc12)c1ccccc1 (configuration not stated)	10µM*
O=C(Nc1ccccc1)c1nnn2c1CN(Cc1ccccc1)C(=O)CC2	-23%[44.1 µM]
O=C1NCCCc2[nH]c(-c3csc(-c4cnccn4)n3)nc21	-13%
CC(=O)N1CCC(Oc2ccc(Cl)cc2C(=O)NCCC2=CCCCC2)CC1	i
CCN(CC)CCNC(=O)Cn1ncc2c([nH]c3ccccc32)c1=O	89%
C=CCNC(=O)C(NC(=O)c1cccc(C)c1)C1CCN(C(=O)c2ccccc2OC)CC1 (configuration not stated)	i
CN(C)CCN(C)C(=O)c1ccc2c(c1)NC(C)(CCCCc1ccccc1)CO2 (configuration not stated)	-1%[44.1 µM]
COc1ccc(OC)c(NC(=O)CSc2ccc(-c3sc(C)nc3C)nn2)c1	i
COc1ccc(-c2nc3ccccc3n3c(-c4cccc(C)c4)c4c(=O)n(C)c(=O)n(C)c4c23)cc1OC	11µM*
N#Cc1nccnc1N1CCN(C2CCC3(CCNCC3)CC2)CC1	-18%
O=C(C1CCOC1)N1CC(Oc2cccc(-c3nc(-c4ccccc4)no3)c2)C1 (configuration not stated)	16%[5.79 µM]
SMILES	Pf Dd2 growth
Cc1ccc2nc3n(c2c1)[C@@H](CNC(=O)CCC(=O)O)COC3	-9%[44.1 µM]
COc1ccccc1/C=C/c1onc(C)c1S(=O)(=O)N1CCC(C(=O)N2CCC(C)CC2)CC1	i
COC(=O)C1=CN(CC(=O)Nc2ccccc2)S(=O)(=O)N=C1C	76%
Cc1ccc(CNC(=O)c2ccc3nc(N4CCCCC4)sc3c2)cc1	-8%
NCc1ccccc1-c1ccc(O)cc1	5%[44.1 µM]
Cc1noc(C)c1-c1cc2cc(C(C)C)oc2c(Nc2ccn(C)n2)n1	-2%[44.1 µM]
COc1ccc(CN(Cc2ccco2)c2cnc(S(C)(=O)=O)nc2C(=O)Nc2ccc(C)cc2C)cc1	-1%
COCc1nc(C2CC(NC(=O)CCc3c[nH]c4ccccc34)C2)cc(=O)[nH]1 (configuration not stated)	9%
Cc1ccsc1CN1CCCCCNC(=O)CC1c1ccccc1 (configuration not stated)	7.1µM*
CCc1ccc(NC(=O)Cn2c(C(=O)OC)cc3oc(C)cc32)cc1	15%
O=c1c(S(=O)(=O)c2ccccc2)cn(Cc2ccccc2)c2cc(N3CCCC3)c(F)cc12	-5%
Cc1cccc(C(=O)N2CCc3cc(CNC(=O)c4ccco4)ccc32)c1	4%
Cc1ccc(C(=O)NCC(c2ccc3c(c2)OCO3)N2CCN(c3ccc(F)cc3)CC2)cc1 (configuration not stated)	13µM*
O=C1CO[C@H]2CN(Cc3c[nH]c4ccccc34)C[C@H]2N1Cc1ccc(F)cc1	5µM*

High-throughput results (PubChem)
